In the library only some 7.7% were active in any assay of this set; here they are far more common.
TbPYK inhibitor: T. brucei pyruvate kinase inhibition | hit rate 0.12% among 410,000 | AID 624173 | Q57TT1 | TbPYK enzyme, Kinase-Glo Plus ATP luminescence, 45 min | Potency, µM (series often up to 76.8 µM), for the others: at the highest dose activity, negative = inhibition, hits mostly inhibitors; also: potency is read from the fitted curve at half-maximal effect; nearly all actives have a fitted effect of over 50% in size
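TbPYK + substrate in 50 mM TEA pH 7.2, 100 mM KCl, 10 mM MgCl2, 0.05% BSA, 0.01% Tween-20; cpd pinned; ADP 130 uM final; 45 min RT; Kinase-Glo Plus 10 min; luminescence endpoint.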
RE007 growth inh: less growth of the S. pombe RE007 Vpr strain. S. pombe RE007 Vpr strain, BacTiter-Glo ATP luminescence, 24 h. Potency, µM (doses to about 92.2 µM), for inactives: at the highest dose activity change, negative = less growth, actives largely listed as inhibitors. hit rate 0.21% among 360,000; active = well fitted falling curve with a large enough effect; inconclusive = small, poorly fitted or top-dose-only effect; inactive = no such curve, though single readings can be large or run the other way; also: potency is read from the fitted curve at half-maximal effect; nearly all actives have a fitted effect of over 50% in size
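Fission yeast strain RE007, carrying one chromosomally integrated HIV-1 vpr copy, was seeded at OD 0.01 in PMG+AL medium with 23 nL pinned compound. After 24 h at 30 °C and 99% humidity, viability was read by BacTiter-Glo luminescence.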
FMDV inh: antivirals against foot and mouth disease virus | Potency, µM (top dose mostly 57.9 µM), for inactives: at the highest dose activity change, negative = inhibition, usual class: inhibitors | hit rate 1.2% among 410,000 | FMDV antiviral cell-based qHTS; calls by dose curve; tested in HEK293T cells; also: read-out not given here; potency is read from the fitted curve at half-maximal effect; nearly all actives have a fitted effect of over 45% in size
HCMV antiviral: blocks human cytomegalovirus replication; HFF cells, HCMV-luciferase reporter, 72 h; active compounds read low; activity change, negative = inhibition, % at 57.5 µM; hit rate 4.5% among 410,000; in the data active = activity change below about -60%; inconclusive = no clear call, values can overlap the other calls; inactive = above about -39%
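Two-dose cell screen: HFF monolayers treated with compounds and infected with luciferase-expressing HCMV at 1 PFU/cell, 72 h at 37C, then lysed for luciferase measurement.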
Sm TGR block: inhibitors of Schistosoma mansoni thioredoxin glutathione reductase; Q962Y6; purified TGR, DTNB reduction, TNB absorbance 405 nm; Potency, µM (titrated, usually from 114 µM), without a hit: top-dose activity change, negative = inhibition, usual class: inhibitors; hit rate 3% among 360,000; AID 485364; also: potency is read from the fitted curve at half-maximal effect; nearly all actives have a fitted effect of over 60% in size
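First, TGR (20 nM dispensed) and NADPH were mixed with compound. Second, a 15 min room-temperature incubation followed. Third, further NADPH and then DTNB were added to start the reaction. Finally, TNB absorbance was monitored kinetically.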
FBPA Giardia inh: Giardia lamblia aldolase inhibition; A8B2U2; purified Giardia FBPA; Potency, µM (titrated, usually from 59.6 µM), without a hit: at the highest dose activity, negative = inhibition, usual class: inhibitors; hit rate 0.71% among 290,000; AID 2451; also: potency is read from the fitted curve at half-maximal effect; nearly all actives have a fitted effect of over 55% in size
Target sequence (A8B2U2 whole entry, looked up): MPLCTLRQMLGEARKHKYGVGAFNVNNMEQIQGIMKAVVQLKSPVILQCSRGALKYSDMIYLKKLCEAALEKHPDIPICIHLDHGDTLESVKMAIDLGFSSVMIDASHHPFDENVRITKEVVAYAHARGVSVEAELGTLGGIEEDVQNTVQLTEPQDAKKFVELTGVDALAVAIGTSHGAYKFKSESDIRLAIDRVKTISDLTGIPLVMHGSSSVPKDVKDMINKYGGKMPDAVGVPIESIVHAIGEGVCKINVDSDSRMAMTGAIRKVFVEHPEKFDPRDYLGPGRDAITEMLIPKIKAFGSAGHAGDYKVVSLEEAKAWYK
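40 nM FBPA preincubated 10 min at RT with compound (up to 57.5 uM final), then substrate plus GAPDH/TPI/NAD/arsenate coupling and diaphorase/resazurin added. Fluorescence read after 20 min at RT, 525/598 nm.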
Active calls of the source: *; ? = inconclusive; . = no result shown; [ ] = dose if it differs, or a comment. Unless noted, calls follow the shape of the dose curve; as a rule, active = well fitted curve in the direction sought with a large enough effect; inconclusive = small, poorly fitted or top-dose-only effect, or another doubt; inactive = no such curve, though single readings can be large; an effect the other way counts as inactive or inconclusive. % is scaled to controls: 0 for no effect and ±100 for the full control effect.

SMILES	TbPYK inhibitor	RE007 growth inh	FMDV inh	HCMV antiviral	Sm TGR block	FBPA Giardia inh
COc1ccc(C=CC(=O)c2c(OC)cc(OC)c(OC)c2O)cc1	1%	-12%	18µM*	0	.	.
O=C(/C=C/c1ccco1)Oc1cc(Br)cc(/C=N/NC(=O)c2ccccc2O)c1	2%	-28%	?	-101*	-6%	-8%
Cc1cc(Sc2nnc(/N=C/N(C)C)s2)c2ccccc2n1	-1%	7%	14µM*	-106*	3.5µM*	1%
Cc1ccc(COC(=O)c2nn(C)c(=O)c3ccccc23)cc1	7%	7%	?	-92*	-1%	9%
CCC(=O)C1=C(c2cccc([N+](=O)[O-])c2)N(C(=O)CC)n2c(nnc2-c2ccccc2)S1	4%	.	-12%	-35	-2%	.
Cc1cccn2c(=O)c3cc(C(=O)NCCN4CCOCC4)c(=N)n(CCc4ccccc4)c3nc12	0%	-11%	-7%	-85*	-1%	11%
CCOc1ccccc1CNc1ncnc2ccc(-c3c(C)noc3C)cc12	1%	.	32µM*	-28	?	-2%
CCCCN(Cc1ccccc1)c1ncnc2nc[nH]c12	2%	12%	-9%	.	1%	4%
CC1(C)CC2CC(C)(CN2C(=O)c2cc(-c3ccc(O)cc3)on2)C1 (stereo not given)	1%	?	34%	-61*	-6%	-5%
O=S(=O)(NC1CCN(S(=O)(=O)c2c(F)cccc2F)C1)c1ccc2c(c1)OCCO2 (stereo not given)	-1%	.	15%	-78*	-5%	.
Nc1nc(SCC(=O)N2CCN(c3ccc(F)cc3)CC2)n[nH]1	0%	2%	-4%	-32	-1%	.
Cc1nc(-c2ccccc2)[nH]c(=O)c1Oc1ccc(Cl)cc1Cl	0%	1%	?	79	3%	5%
CCCCN1C(=O)N(c2ccc(Br)cc2)C(=O)C1c1nnnn1-c1c(C)cccc1Cl (stereo not given)	.	.	.	-13	.	.
COc1ccc(OC)c(-c2cc(C(=O)Nc3ccc(C)c(C)c3)no2)c1	-5%	.	2%	26	1%	.
CC(C)c1ccc(CN2CCC3(CCC(CNC(=O)c4ccn(C)n4)O3)CC2)cc1 (stereo not given)	.	.	-12%	.	.	.
NC[C@@H]1O[C@H](O[C@H]2[C@H](O)[C@H](O[C@H]3[C@@H](O)[C@H](N)C[C@H](N)[C@H]3O[C@H]3O[C@H](CN)[C@H](O)[C@H](O)[C@H]3N)O[C@@H]2CO)[C@@H](N)[C@@H](O)[C@@H]1O	.	.	-15%[16.9 µM]	.	.	.
CC1=C(C(=O)NCc2ccccc2C)C2(CCCCCC2)OC1=O	3%[15.4 µM]	.	-2%	?	-7%	.
CC(C)(C)c1ccc(Oc2ccc(N)cn2)cc1	-7%	18%	?	-72*	13µM*	-5%
COc1ccccc1-c1nn2c(-c3ccc(C(C)(C)C)cc3)nnc2s1	.	.	.	.	3%	-4%
COc1ccccc1C1c2c(-c3ccc(Cl)cc3)n[nH]c2C(=O)N1c1ccc(C)cc1 (stereo not given)	-8%	.	?	-105*	2%	.
CCC1CN(CC(=O)NC(C)c2c(C)nn(C)c2C)Cc2cc(OC)ccc2O1 (stereo not given)	.	.	3%	.	.	.
CCn1cc([N+](=O)[O-])c(C(=O)Nc2ccc(Cn3nc(C)cc3C)cc2)n1	-5%	6%	-2%	-17	8%	7%
COc1ccccc1-n1cc(CN2CCOc3ccc(CN4C[C@@H](C)O[C@@H](C)C4)cc3C2)cn1	.	.	-22%	.	.	.
O=S(=O)(Nc1nc2ccccc2nc1Nc1cccc(S(=O)(=O)N2CCCCC2)c1)c1ccccc1	2%	19%	?	-83*	2%	9%
COc1ccc(C(C)=O)cc1CSc1nnc(Nc2ccccc2)s1	0%	15%	?	-70*	-23%	-7%
SMILES	TbPYK inhibitor	RE007 growth inh	FMDV inh	HCMV antiviral	Sm TGR block	FBPA Giardia inh
O=C(CSc1nc2scc(-c3ccco3)c2c(=O)n1-c1ccccc1)N1CCOCC1	0%	-8%	-21%	-35	45µM*	1%
COc1ccc(-c2cscc2N)cc1	.	.	.	-3	.	.
Cc1cc(C)n(Cc2ccc(NC(=O)c3nn(C)cc3[N+](=O)[O-])cc2)n1	3%	0%	-28%	-101*	0%	11%
COc1ccccc1OCC(=O)N(Cc1ccco1)Cc1ccccc1F	-2%	.	-4%	7	-8%	.
CC(NC(=O)Nc1nnc(C(F)(F)F)s1)(C(F)(F)F)C(F)(F)F	-4%	1%	?	-98*	2%	-26%
COc1ccc(/C=c2/sc3n(c2=O)C(c2ccccc2OC)C2=C(N=3)c3ccccc3CC2)cc1O (stereo not given)	-2%	2%	-11%	-64*	-13%	-14%
COc1cc(/C=N/NC(=O)c2nnn(-c3nonc3N)c2C)ccc1OCc1ccc(Cl)cc1	-2%	6%	28%	-61*	.	.
COc1ccc(OC)c(NC(=O)c2ccc3c(c2)C(=O)N(CC2CCCO2)C3=O)c1 (stereo not given)	-3%	-11%	-9%	-66*	6%	.
Cc1c(C(=O)N2CCCCCC2)c(S(=O)(=O)N(Cc2ccccc2)C(C)(C)C)c(C)n1C	0%	.	-34%	-33	-7%	.
COCC(C)NC(=O)c1ccccc1OC(C)=O (stereo not given)	-6%	3%	2%	-18	11%	4%
Fc1ccc2c(c1)-c1c(cnc3cc(-c4ccc(Cl)cc4)nn13)CO2	0%	.	83%	32	2%	.
O=C(CSc1nnnn1C1CCCCC1)NCc1ccco1	3%	-13%	-8%	16	28µM*	0%
COc1ccc(CCn2c(=N)c(C(=O)NCc3ccco3)cc3c(=O)n4ccccc4nc32)cc1OC	-2%	3%	-13%	-95*	.	.
O=C(c1cnn(-c2ccc(F)cc2)c1-n1cccc1)N1CCN(c2cccc(Cl)c2)CC1	-13%	.	?	-28	1%	.
Cc1ccc(Cn2c(=N)c(C(=O)NCC3CCCO3)cc3c(=O)n4cccc(C)c4nc32)cc1 (stereo not given)	3%	-2%	7%	-107*	2%	5%
Cc1cc2oc(C(=O)Nc3ccc(S(=O)(=O)Nc4nccs4)cc3)cc(=O)c2cc1Cl	-1%	2%	-8%	-79*	1%	0%
COC(=O)c1cc(Br)c(=O)n(CCc2ccccc2)c1	2%	-7%	-15%	-103*	-15%	-2%
COc1cc(OC)cc(-c2cc3nc(C)c(CCC(=O)NCCc4cccc(C)c4)c(C)n3n2)c1	5%	.	-27%	-36	8%	.
COc1ccc(C(=O)Nc2ccc(NC(=O)c3ccccn3)cn2)cc1	10%	-18%	4%	-32	0%	0%
CCOC(=O)N1CCN(C2=Nc3cccc4cccc2c34)CC1	1%	-5%	.	-17	-9%	?
O=C1C(F)=CC(COC(c2ccccc2)(c2ccccc2)c2ccccc2)OC1n1cc(F)c(=O)[nH]c1=O (stereo not given)	-12%	0%	3.2µM*	-99*	.	.
CCN(CC)CCSc1nnc2c3cc(F)ccc3n(CC)c2n1	-14%	.	-16%	-27	-7%	.

Assay outcomes deposited in PubChem by National Center for Advancing Translational Sciences (NCATS).
